About 83,000 compounds went through this panel and 20% of them were active in at least one assay; those are over-represented in the sample as a whole.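 Compound tested at a single concentration for 48 hours in 96-well plates; a percent growth value below 10 was scored as active.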 Activity calls are given as the source filed them.
Columns and labels:
Assay in all cases: NCI-60 one-dose screen, 48 h (100 = growth as untreated, 0 = no growth, -100 = all killed)
Conditions in all cases: 10 µM unless noted
DU-145 prostate = tested on: DU-145 prostate
K-562 leukemia = tested on: K-562 leukemia
MALME-3M melanoma = tested on: MALME-3M melanoma
MDA-MB-231 breast = tested on: MDA-MB-231 breast
RXF 393 renal = tested on: RXF 393 renal
SF-268 CNS = tested on: SF-268 CNS
SF-295 CNS = tested on: SF-295 CNS
SF-539 CNS = tested on: SF-539 CNS
UACC-257 melanoma = tested on: UACC-257 melanoma
M14 melanoma = tested on: M14 melanoma

Measured: growth

O=C(CSc1nc2ccccc2c(=O)n1CCc1ccccc1)Nc1ccc(S(=O)(=O)Nc2ccc(Cl)nn2)cc1
inactive: DU-145 prostate 105% | K-562 leukemia 87.2% | MALME-3M melanoma 96.5% | MDA-MB-231 breast 94.7% | RXF 393 renal 86.5% | SF-268 CNS 96.7% | SF-295 CNS 95.3% | SF-539 CNS 92.3% | UACC-257 melanoma 99.3% | M14 melanoma 96.2%

CN1CCN(Cc2ccc(NC(=O)c3cncc(C#Cc4cnc5ccc(N)nn45)c3)cc2C(F)(F)F)CC1
active: K-562 leukemia 6.78% | MALME-3M melanoma -36.6% | MDA-MB-231 breast 2.36% | RXF 393 renal -9.41% | SF-268 CNS 6.31% | SF-539 CNS 3.36% | M14 melanoma -1.8%
inactive: DU-145 prostate 17.7% | SF-295 CNS 53.8% | UACC-257 melanoma 55.3%

O=S(=O)(Oc1ccc(-c2cn3ccsc3n2)cc1)c1cccc(C(F)(F)F)c1
inactive: DU-145 prostate 103% | K-562 leukemia 96.9% | MALME-3M melanoma 91.3% | MDA-MB-231 breast 101% | RXF 393 renal 100% | SF-268 CNS 110% | SF-295 CNS 98.3% | SF-539 CNS 101% | UACC-257 melanoma 99.6% | M14 melanoma 101%

O=S(=O)(NCCCNc1nccc(-c2[nH]c(-c3ccccc3)nc2-c2ccc(F)c(O)c2)n1)c1ccc(C(F)(F)F)cc1
inactive: DU-145 prostate 79.9% | MDA-MB-231 breast 67.1% | RXF 393 renal 24.5% | SF-268 CNS 54% | SF-295 CNS 31.3% | SF-539 CNS 31.1% | UACC-257 melanoma 24.6%
active: K-562 leukemia 9.88% | MALME-3M melanoma -5.99% | M14 melanoma 3.88%

O=C1CSC(c2cn(-c3ccccc3)nc2-c2ccc(Cl)cc2)N1c1ccccc1 (stereo not given)
inactive: DU-145 prostate 115% | K-562 leukemia 109% | MALME-3M melanoma 115% | MDA-MB-231 breast 107% | RXF 393 renal 126% | SF-268 CNS 109% | SF-295 CNS 99.5% | SF-539 CNS 99% | UACC-257 melanoma 102% | M14 melanoma 99.3%

CN1c2ccccc2Sc2cc(/C=N/Nc3ccnc4cc(Cl)ccc34)ccc21
active: K-562 leukemia -7.83%
inactive: DU-145 prostate 103% | MALME-3M melanoma 94.7% | MDA-MB-231 breast 98.5% | RXF 393 renal 82.2% | SF-268 CNS 99.4% | SF-295 CNS 98.7% | SF-539 CNS 103% | UACC-257 melanoma 96.3% | M14 melanoma 92.7%

CN1CCN(c2ccc(Nc3nc(NCCCNS(=O)(=O)c4ccc(C(F)(F)F)cc4)c4sccc4n3)cc2)CC1
active: DU-145 prostate -8.78% | K-562 leukemia 5.24% | MALME-3M melanoma -87.8% | MDA-MB-231 breast -60.1% | RXF 393 renal -87% | SF-268 CNS -53.3% | SF-295 CNS -74.6% | SF-539 CNS -92.6% | UACC-257 melanoma -91.7% | M14 melanoma -80.5%

CCOC(=O)c1ccc(NC2=C(Cl)C(=O)c3nc(C)ccc3C2=O)cc1
inactive: DU-145 prostate 91% | MALME-3M melanoma 11.7% | MDA-MB-231 breast 77.4% | RXF 393 renal 45.6% | SF-268 CNS 70.8% | SF-295 CNS 65% | SF-539 CNS 54.3% | UACC-257 melanoma 44.2% | M14 melanoma 52.4%
active: K-562 leukemia 7.29%

N#Cc1nc(-c2ccccc2)oc1N1CCC(C2(C(F)(F)F)N=N2)CC1
inactive: DU-145 prostate 103% | K-562 leukemia 90% | MALME-3M melanoma 102% | MDA-MB-231 breast 93.8% | RXF 393 renal 99.4% | SF-268 CNS 101% | SF-295 CNS 101% | SF-539 CNS 99.2% | UACC-257 melanoma 102% | M14 melanoma 102%

C#CCN(C)CCCOc1ccc(NC(=O)CCCCCCCCC(=O)NO)cc1Cl
inactive: DU-145 prostate 81.7% | K-562 leukemia 40.7% | MALME-3M melanoma 45.9% | MDA-MB-231 breast 89.5% | RXF 393 renal 37.3% | SF-268 CNS 97.8% | SF-295 CNS 50.2% | SF-539 CNS 74.5% | UACC-257 melanoma 42.8% | M14 melanoma 72.9%

COc1ccc(/C(=N\N=C(N)N)c2ccc(Cl)cc2)cc1OC
inactive: DU-145 prostate 90.3% | K-562 leukemia 49.6% | MALME-3M melanoma 90% | MDA-MB-231 breast 71% | RXF 393 renal 54.3% | SF-268 CNS 59.9% | SF-295 CNS 71.8% | SF-539 CNS 83% | UACC-257 melanoma 90.2% | M14 melanoma 65.5%

CCOP(=O)(OCC)OC[C@]12CCC(C)(C)CC1C1=CC[C@@H]3[C@@]4(C)CCCNC(C)(C)[C@@H]4CC[C@@]3(C)[C@]1(C)CC2 (stereo not given in full)
inactive: DU-145 prostate 82.6% | MALME-3M melanoma 103% | MDA-MB-231 breast 81.1% | RXF 393 renal 64% | SF-268 CNS 80.2% | SF-295 CNS 99.3% | SF-539 CNS 86.3% | UACC-257 melanoma 98.2% | M14 melanoma 83.3%
active: K-562 leukemia 2.53%

COc1ccc2[nH]cc(/C=N/Nc3ccnc4cc(Cl)ccc34)c2c1
active: DU-145 prostate -98.9% | K-562 leukemia -4.83% | MALME-3M melanoma -97.7% | MDA-MB-231 breast -93.9% | RXF 393 renal -100% | SF-268 CNS -60.7% | SF-295 CNS -100% | SF-539 CNS -100% | UACC-257 melanoma -84.2% | M14 melanoma -79.7%

Cc1ccc(C(=O)CSc2nnc(-c3ccc(-c4ccc(Cl)cc4)nc3C)o2)cc1
inactive: DU-145 prostate 115% | K-562 leukemia 101% | MALME-3M melanoma 96.1% | MDA-MB-231 breast 92.6% | RXF 393 renal 119% | SF-268 CNS 105% | SF-295 CNS 92.5% | SF-539 CNS 97.6% | UACC-257 melanoma 118% | M14 melanoma 98.2%

NC1=NC2(CCCC2)N(c2ccc(S(=O)(=O)Nc3nccs3)cc2)C(N)=N1
inactive: DU-145 prostate 111% | K-562 leukemia 96.5% | MALME-3M melanoma 101% | MDA-MB-231 breast 100% | RXF 393 renal 104% | SF-268 CNS 105% | SF-295 CNS 104% | SF-539 CNS 95% | UACC-257 melanoma 101% | M14 melanoma 108%

COc1ccc(/C=N/NC(=O)c2c(N)nn(C)c2Nc2ccccc2)cc1Oc1ccccc1
inactive: DU-145 prostate 101% | K-562 leukemia 88% | MALME-3M melanoma 91.1% | MDA-MB-231 breast 94.9% | RXF 393 renal 87.1% | SF-268 CNS 94% | SF-295 CNS 90.4% | SF-539 CNS 95.7% | UACC-257 melanoma 96.9% | M14 melanoma 101%

COC(=O)c1ccc(NC2=C(Cl)C(=O)c3nc(C)ccc3C2=O)cc1
inactive: DU-145 prostate 68.5% | MALME-3M melanoma 74.7% | MDA-MB-231 breast 91.9% | RXF 393 renal 89.7% | SF-268 CNS 72.9% | SF-295 CNS 61.3% | SF-539 CNS 72.6% | UACC-257 melanoma 78.1% | M14 melanoma 59.9%
active: K-562 leukemia 7.53%

COc1cc2oc(-c3cccc(NC(=O)c4cccc([N+](=O)[O-])c4)c3)cc(=O)c2c(OC)c1OC
inactive: DU-145 prostate 66.9% | K-562 leukemia 60.3% | MALME-3M melanoma 33.7% | MDA-MB-231 breast 41% | RXF 393 renal 36.4% | SF-268 CNS 43.2% | SF-295 CNS 79.8% | UACC-257 melanoma 88.2% | M14 melanoma 83.8%
active: SF-539 CNS -8.95%

Nc1ccc(Nc2ncnc3sc4c(c23)CCN(Cc2ccccc2)C4)cc1
inactive: DU-145 prostate 106% | K-562 leukemia 96.7% | MALME-3M melanoma 103% | MDA-MB-231 breast 86.6% | RXF 393 renal 91.2% | SF-268 CNS 101% | SF-295 CNS 97.8% | SF-539 CNS 78.5% | UACC-257 melanoma 106% | M14 melanoma 106%

Cc1ccc2c(n1)C(=O)C(Cl)=C(Nc1ccccc1C(=O)OC(C)(C)C)C2=O
inactive: MDA-MB-231 breast 55.5% | SF-268 CNS 79.6% | SF-295 CNS 91.8% | SF-539 CNS 83.1%
active: DU-145 prostate -56.2% | K-562 leukemia -15.7% | MALME-3M melanoma -45.9% | RXF 393 renal -81.7% | UACC-257 melanoma -63.5% | M14 melanoma -10.6%

Cc1cc(C)cc(NC2=C(Cl)C(=O)c3nc(C)ccc3C2=O)c1
inactive: MALME-3M melanoma 76.1% | MDA-MB-231 breast 53.8% | RXF 393 renal 75% | SF-268 CNS 85.2% | SF-295 CNS 77.2% | SF-539 CNS 71.5% | UACC-257 melanoma 30.1% | M14 melanoma 72.8%
active: DU-145 prostate 2.27% | K-562 leukemia 6.63%

CCOC(=O)c1c(NC(=O)c2cccc(C(F)(F)F)c2)sc2c1CCC(=O)C2
active: K-562 leukemia 5.25% | SF-539 CNS -9.48%
inactive: DU-145 prostate 94.8% | MALME-3M melanoma 58.3% | MDA-MB-231 breast 55.2% | RXF 393 renal 25.6% | SF-268 CNS 27.7% | SF-295 CNS 24.3% | UACC-257 melanoma 82.2% | M14 melanoma 42.7%

CC(=O)C1=C(C)NC(NNc2ccccc2)=NC1c1ccc([N+](=O)[O-])cc1 (stereo not given)
inactive: DU-145 prostate 99.4% | K-562 leukemia 49% | MALME-3M melanoma 116% | MDA-MB-231 breast 88.1% | RXF 393 renal 102% | SF-268 CNS 80.7% | SF-295 CNS 87.4% | SF-539 CNS 99.9% | UACC-257 melanoma 104% | M14 melanoma 101%

Cc1ccc2c(n1)C(=O)C(Cl)=C(Nc1ccc(C(F)(F)F)cc1)C2=O
active: K-562 leukemia 7.13% | MALME-3M melanoma -49.6% | RXF 393 renal -15.7%
inactive: DU-145 prostate 105% | MDA-MB-231 breast 76.4% | SF-268 CNS 97.7% | SF-295 CNS 112% | SF-539 CNS 101% | UACC-257 melanoma 35.6% | M14 melanoma 28.6%

COc1cc(/C=C2/C(=O)Nc3ccc(Cl)cc32)ccc1OCc1ccc(Cl)cc1
inactive: DU-145 prostate 89.5% | K-562 leukemia 88.6% | MALME-3M melanoma 82.3% | MDA-MB-231 breast 86.9% | RXF 393 renal 93.4% | SF-268 CNS 90.2% | SF-295 CNS 97.7% | SF-539 CNS 92.2% | UACC-257 melanoma 102% | M14 melanoma 96.4%
